Compound activity as filed in PubChem BioAssay.
A selection: hits, their analogues and other compounds. The true share with any hit is near 19%.
ELG1 DNA repair: ELG1-dependent DNA repair inhibition. actives 2.3% (n = 330,000). Potency, µM (series often up to 46.1 µM), for the others: top-dose activity change, negative = inhibition, usual class: inhibitors. HEK293T ELG1-luciferase reporter, luminescence, 16 h; DNA damage induced by 5-fluorouridine; further: potency means the concentration at half of the fitted maximal effect; nearly all actives have a fitted effect of over 55% in size
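DMSO vehicle served as the neutral condition. Each well held 2,000 cells given 5-fluorouridine plus compound; after 16 hr at 37 °C/5% CO2, ONE-Glo was added and luciferase measured 30 min later.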
TDP1 cell noCPT: qHTS for Inhibitors of human tyrosyl-DNA phosphodiesterase 1 (TDP1): qHTS in cells in absence of CPT; actives 15% (n = 420,000); DT40 Tdp1-/- hTDP1 cells, no CPT, ATP luminescence, 48 h; Potency, µM (highest dose often 46.2 µM), inactives show at the highest dose activity change, negative = growth inhibition, hits mostly inhibitors; further: potency means the concentration at half of the fitted maximal effect; nearly all actives have a fitted effect of over 55% in size
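Luminescent ATP content (CellTiter-Glo) served as the growth readout. Knockout chicken DT40 cells expressing human TDP1 were exposed to compounds without camptothecin for a minimum 48 hr at 37 °C.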
TDP1 cell CPT: DT40-hTDP1 cell growth loss with CPT; Potency, µM (highest dose often 46.2 µM), for the others: top-dose activity change, negative = growth inhibition, most hits filed as inhibitors; chicken DT40 Tdp1-/-;hTDP1 cells + 20 nM CPT, ATP luminescence, 48 h; actives 12% (n = 420,000); AID 686979; further: potency means the concentration at half of the fitted maximal effect; nearly all actives have a fitted effect of over 55% in size
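Cell growth measured by CellTiter-Glo luminescence after a minimum 48 h, 37 C compound exposure with 20 nM CPT in Tdp1-knockout DT40 cells stably expressing hTDP1, seeded 400/well; qHTS titration format.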
HT1080 IDH1KD tx: toxicity to HT-1080 IDH1 knockdown cells (counter line) | actives 2% (n = 360,000) | Potency, µM (series often up to 46.1 µM), for the others: at the highest dose activity, negative = toxicity, hits mostly cytotoxic | HT-1080 IDH1 knockdown viability, ATP luminescence, 48 h;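 further: potency means the concentration at half of the fitted maximal effect; 0% = DMSO wells and -100% = cell-free medium wells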
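Using the IDH1-knockdown HT-1080 line run in the same batch and compound series as the NT line, viability after 48 h at 37 °C was determined by CellTiter-Glo luminescence and expressed as % activity.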
IL1B secr inh: inhibitors of inflammasome signaling (IL-1 beta secretion); THP-1 LPS/ATP IL-1B secretion, AlphaLISA, 16 h; hits give low values; activity change, % at 57.5 µM; actives 4.7% (n = 360,000); in the data active means activity change below about -50%; inconclusive means mostly about -30% to -49%
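Secreted IL-1B measured by AlphaLISA bead assay after 16 h compound exposure of THP-1 cells; compounds (final up to 57.5 uM) added 1 h before LPS (250 ng/mL) and ATP (1.25 mM) stimulation; lower signal means less secretion.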
HT1080-NT tox: kills 2HG-producing HT-1080-NT fibrosarcoma cells | HT-1080-NT fibrosarcoma viability, CellTiter-Glo ATP luminescence, 48 h | Potency, µM (top dose mostly 46.1 µM), inactives show at the highest dose activity, negative = less viability, actives largely listed as cytotoxic | actives 1.6% (n = 360,000);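 further: NT is the 2HG producing partner of a matched IDH1 knockdown line; potency means the concentration at half of the fitted maximal effect; 0% = DMSO-treated cells and -100% = media-only wells without cells; nearly all actives have a fitted effect of over 55% in size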
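Compounds were tested in concentration-response format on HT-1080-NT cells for 48 hours at 37 degrees C. Cell viability came from CellTiter-Glo luminescence; curves were classified by r2, response magnitude and activity.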
* hit, by the source's call; i = inactive; ? = inconclusive; / = not tested or not shown; [ ] = another dose, or the depositor's remark. Unless noted, the call rests on the fitted dose curve; in most records, active means well fitted curve in the direction sought with a large enough effect; inconclusive means small, poorly fitted or top-dose-only effect, or another doubt; inactive means no such curve, though single readings can be large; an effect the other way counts as inactive or inconclusive. Unless noted, on the % scale 0 is the no-effect control and ±100 the full control effect.

SMILES	ELG1 DNA repair	TDP1 cell noCPT	TDP1 cell CPT	HT1080 IDH1KD tx	IL1B secr inh	HT1080-NT tox
O=C(Nc1ccccc1)c1cc(C2CCCCN2C(=O)c2ccccc2)on1 (stereo not drawn)	/	?	21µM*	22%	18	19%
CCOc1ccc(OCC)c(S(=O)(=O)NC2CC(C)(C)NC(C)(C)C2)c1	3%	-19%	-12%	-6%	-59*	-2%
CCOC(=O)/C=c1\s/c(=C\c2ccc3c(c2)OCCO3)c(=O)n1CC(=O)NCC1CCCO1 (stereo not drawn)	-8%	-15%	-25%	9%	2	2%
O=C(c1cccc([N+](=O)[O-])c1)N1CCN(S(=O)(=O)/C=C/c2ccccc2)CC1	5%	-22%	16%	1%	-22	0%
O=C(/C=C/c1ccc(Cl)cc1)N1CCN(c2ccccn2)CC1	10%	?	-14%	-6%	-13	-3%
Cc1cccc(S(=O)(=O)N2CN(Cc3ccco3)c3nc4ccccc4nc32)c1	7%	?	18µM*	-17%	-13	-11%
CC1(C)CC(=O)C(CO)=C(c2cccc3ccccc23)C1=O	26%	-15%	0%	1%	4	14%
NS(=O)(=O)c1cccc(NC(=O)c2cccs2)c1	-4%	?	21µM*	27%	-7	7%
COc1ccccc1NS(=O)(=O)c1cc(C(=O)NC2CCN(Cc3ccccc3)CC2)ccc1C	/	?	?	-15%	-11	-8%
c1ccc(CN2CCC3(CCCc4ccccc43)CC2)cc1	-19%	16µM*	?	16µM*	3	?
CC(=O)N1c2ccc(S(=O)(=O)NCC3CCC(C(=O)N(C)Cc4ccccc4)CC3)cc2CC1C (stereo not drawn)	-25%	?	?	-18%	0	-17%
CCC(C)N(C(=O)CSc1nc(-c2cccs2)nc2ccccc12)C1CCS(=O)(=O)C1 (stereo not drawn)	/	16µM*	?	?	-83*	-23%
CN1c2cccc3cccc(c23)N(C)C1(C)C	-1%	-13%	-15%	24%	0	9%
Cc1cc2c(C)nc(Cc3ccccc3)nc2o1	18µM*	-19%	-12%	-1%	-7	-5%
O=C(CCN1C(=O)c2ccccc2S1(=O)=O)Nc1ccccc1F	9%	24%	-9%	13%	-60*	-1%
CC(=O)Nc1ccc(-c2csc(NCCc3ccccc3)n2)cc1	?	?	?	-26%	?	-25%
Cc1c(C(=O)C(=O)N2CCN(C)CC2)c2ccccc2n1C	12%	9%	-7%	1%	28	0%
O=C(NNC(=O)C(c1ccccc1)c1ccccc1)c1ccccn1	13%	2.3µM*	2.9µM*	?	-68*	?
Cc1[nH]c2ccccc2c1C(=O)C(=O)Nc1ccc2c(c1)OCO2	?	?	-17%	0%	-10	9%
O=C1CCSC2(C(=O)N(Cc3ccc(F)cc3)c3ccccc32)N1c1cccc(F)c1 (stereo not drawn)	/	3.7µM*	5.2µM*	/	/	/
Nc1c(N(CCC2=CCCCC2)C(=O)Cc2ccc(F)cc2)c(=O)[nH]c(=O)n1Cc1ccccc1	-15%	?	?	-7%	7	-4%
Cc1ccc(NC(=O)CSCc2ccc(F)cc2)cc1	?	?	-3%	4%	-15	1%
Cc1cccc(N2CCN(C(=O)c3ccncc3)CC2C)c1 (stereo not drawn)	?	-24%	-24%	-8%	-2	0%
COc1ccc(N=Cc2sc(O)c3ccccc23)cc1	?	?	?	-5%	-83*	-11%
CCOC(=O)C1=C(COc2ccccc2)NC(=O)NC1c1ccc2ccccc2c1 (stereo not drawn)	/	21µM*	18µM*	-13%	-5	?
SMILES	ELG1 DNA repair	TDP1 cell noCPT	TDP1 cell CPT	HT1080 IDH1KD tx	IL1B secr inh	HT1080-NT tox
CN(C)c1nc2cc(Cl)ccc2cc1CN(Cc1ccc2c(c1)OCO2)C(=O)c1ccoc1	/	-28%	15%[9.04 µM]	/	/	/
CC(C)(C)c1csc(NC(=O)CSc2nc3ccccc3c(=O)[nH]2)n1	-10%	23µM*	18µM*	-26%	17	-15%
Cc1ccnc(-n2c(C)cc(/C=N/NC(=O)COc3cccc4cccnc34)c2C)c1	8%	-4%	5%	22%	-54*	9%
CCCn1c(NC(=O)c2ccccc2Br)nc2ccccc21	0%	23µM*	?	?	5	-17%
CN(C)c1ccc(-c2ccc3ncnc(NC4CC4)c3c2)cc1	/	13µM*	8.2µM*	/	/	/
CCC(=O)N1CCN(c2ccc(NC(=O)c3ccc([N+](=O)[O-])o3)cc2Cl)CC1	?	5.2µM*	0.82µM*	7.3µM*	-107*	12µM*
CC(C)N(C(=O)CSc1nc2ccccc2n1Cc1ccccc1F)C(C)C	?	16µM*	16µM*	-29%	-10	2%
Cc1cc(C)n(-c2nc3ccccc3nc2Nc2ccc(Cl)c(C(=O)OC(C)C)c2)n1	/	11%	7%	/	/	/
C[N+]1(CC(=O)c2cccc([N+](=O)[O-])c2)CCOCC1	/	0%	-5%	/	/	/
Cc1cc(/C=N/n2c(COc3ccccc3)nc3ccccc3c2=O)c(O)c([N+](=O)[O-])c1	-24%	21µM*	16µM*	?	40	?
CCC(C)N(C(=O)CSc1ncnc2sccc12)C1CCS(=O)(=O)C1 (stereo not drawn)	-1%	?	1%	0%	0	-4%
COc1ccc(NCc2nc3ccccc3n2CCOc2ccccc2C)cc1	/	?	18µM*	/	/	/
Cc1nc(N2CCc3ccccc3C2)[nH]c(=O)c1CCC(C)C	18%	?	?	-3%	-18	2%
CN(C)S(=O)(=O)c1ccc(Cl)c(NC(=O)COC(=O)C2CSC3(C)CCC(=O)N23)c1 (stereo not drawn)	3%	-1%	25%	13%	19	18%
O=C(C1CCCCC1)N1C[C@@H](O)[C@H](n2cc(-c3ccc(F)cc3)nn2)C[C@@H]1c1ccc(Cl)cc1	/	?	?	?	-12	?
CCCOc1cccc(C2C(C(=O)c3cccs3)=C(O)C(=O)N2Cc2cccnc2)c1 (stereo not drawn)	-5%	16µM*	?	?	57	-16%
COCCn1c(SCC(=O)N2CCC(C)CC2)nc2c([nH]c3ccccc32)c1=O	-6%	?	?	1%	11	-5%
